Experimental data as given in PubChem BioAssay AID2315 (National Center for Advancing Translational Sciences (NCATS), 2010).
Among all 290,000 compounds or so, about 27,000 (9.3%) were called active. What follows is part of a selection rich in actives, with near analogues and random picks from the rest. A number with no mark means an inactive call. Rule as the data show it: active = inhibition mostly above about 28% (no sharp cut-off); inactive = mostly below about 43%.

Experiment: A qHTS for Small Molecule Inhibitors of Shiga Toxin; also: 0% is about no effect
Conditions: Vero cells, Shiga toxin protein synthesis inhibition reporter; at 38.7 µM, stronger effect = higher value

Row | SMILES | inhibition
1 | Cc1c(NC(=O)CSCc2ccccc2)cccc1C(=O)O | 31.3%
2 | COc1cc(OC)c(OC)cc1CN1CCN(C(=O)c2cccc3ccccc23)CC1 | -8.18%
3 | COc1ccccc1CSc1nc2ccccc2[nH]1 | 71.9% (active)
4 | COc1cc(NC(=O)c2cccnc2SC)cc(OC)c1 | 10.8%
5 | COc1cccc(CC(=O)Nc2nc(-c3ccc(OC)c(OC)c3)cs2)c1 | 17.3%
6 | CCCN1CCC(=O)N(C(CSc2ccc(C)cc2)Cc2ccccc2)CC1 (stereo unspecified) | -8.43%
7 | O=C(OCCN=C1NS(=O)(=O)c2ccccc21)c1cccc([N+](=O)[O-])c1 | -7.24%
8 | CC1CC(C)CN(CCCNC(=O)Cn2ncc3c([nH]c4ccccc43)c2=O)C1 (stereo unspecified) | -7.63%
9 | Cc1cccc(C)c1OC(=O)CSc1nnc(-c2ccccc2)o1 | -1.97%
10 | COc1cc(C2C(C(=O)c3ccco3)=C(O)C(=O)N2c2cc(C)on2)ccc1OCc1ccccc1 (stereo unspecified) | -4.72%
11 | CCOC(=O)c1cn(CC(=O)Nc2ccc(C(C)C)cc2)nn1 | -16.4%
12 | CC(=O)c1ccc(NC(=O)c2sc3nc4n(c(=O)c3c2C)CCCCC4)cc1 | 81.1% (active)
13 | COc1ccc(CCN2C(=O)C(C)=C(C)C2=O)cc1OC | 17.7%
14 | NNC(=O)c1nnn(-c2nonc2N)c1CN1CCCC1 | -1.91%
15 | CC(C)CCNC(=O)c1ccc2c(Cl)c3c(nc2c1)CCC3 | 70.3% (active)
16 | O=C(COC(=O)/C(=C/c1cccs1)c1cccs1)NCc1ccccc1Cl | 13.7%
17 | O=C(NCCCN1CCCC1=O)C(=O)NCC1OCCN1S(=O)(=O)c1ccc(Br)cc1 (stereo unspecified) | 22.9%
18 | CCOc1ccccc1NC(=S)N1CCN(c2cccc(C)c2C)CC1 | -4.41%
19 | CCc1ccc(N2CC(O)=C(c3nc4ccccc4c(=O)[nH]3)C2=N)cc1 | 23.1%
20 | NC(=O)CCN1CCN(S(=O)(=O)/C=C/c2ccccc2)CC1 | 3.87%
21 | COc1ccc(C(CCN2CCOCC2)c2c(OC)cc(OC)c3c2OC(=O)CC3c2ccc(OC)cc2)cc1 (stereo unspecified) | -0.588%
22 | Cc1ccc(-c2ccc(=O)n(Cc3ccc(F)cc3Cl)n2)cc1 | -3.36%
23 | COc1ccc(Cc2n[nH]c(=S)n2NC(=O)Nc2ccc(C)cc2)cc1 | 63.4% (active)
24 | O=C(Cn1ncc(N2CCCC2)c(Br)c1=O)c1ccc(Cl)cc1 | 37.7% (active)
25 | O=C(CCc1ccccc1)Nc1cccc(-c2nnc(-c3ccco3)o2)c1 | 19.4%
26 | COc1cc(SC)ccc1C(=O)N(Cc1ccccc1)c1ccccc1 | -14.7%
